These results are taken from PubChem BioAssay AID1224862 (National Center for Advancing Translational Sciences (NCATS), 2016).

Each structure is given as a SMILES string. Records with an inconclusive call do not appear. A call without a number means that no potency is given here. Calls of active or inactive are those of the source. The call rests on the fitted dose curve; in most records, active means well fitted cell-killing curve with a large enough effect; inconclusive means small, poorly fitted or top-dose-only effect, or effect the other way; inactive means flat fitted curve, though single readings scatter.

This assay in a line: Compound cytotoxicity measured by an ATP content assay as a counter-screen for lead compounds in human astrocytoma cell line (SNB-19). The settings on record: SNB-19 astrocytoma viability, ATP luminescence; series mostly up to 46.1 µM. The protocol: National Center for Advancing Translational Sciences [NCATS] Johns Hopkins University School of Medicine Florida State University Assay Overview: Many compounds can cause cytotoxicity at high compound concentrations. […] The compound cytotoxicity may also cause side effects or toxicity in human. Thus, the compound cytotoxicity needs to be measured in each cell type and each compound incubation time - same as these in the compound screening assay. The compound cytotoxicity can be measured by cell viability assays such as the ATP content assay. We use an ATP content assay kit for cell viability measurement. It measures ATP content (level) in human astrocytoma cell line (SNB-19) using a luminescence readout that is proportional to viable cell numbers. Decrease in the luminescence signal after the compound treatment indicates reduced cell viability and cell death caused by compound treatment.
Assay Protocol Summary: The medium for SNB-19 cells is composed of RPMI 1640 (ATCC, Cat.# 30-2001), 10% fetal bovine serum (FBS) (GE healthcare Life Sciences, Cat.# SH30071.03), and 1% Pen/Strep (Gibco, Cat.# 15140-122). The ATP content assay kit (PerkinElmer, Cat.# 6016731) was used to determine cell viability. The reagent was reconstituted and prepared as described by the manufacturer. Cells were seeded in 384- or 1536-well assay plates and cultured at 37 C with 5% CO2 for 16 to 20 hours. The typical cell seeding density in the 1536-well plate assay is 250 cells/well in 3ul medium for SNB-19 cells in tissue culture treated plates. Compounds were added to cells and incubated for a specific time such as 6, 24, or 72 hours before addition of the reagent mixture of the ATP content assay kit at 1:1 ratio. After incubation at room temperature for 10 minutes, the luminescence intensity in assay plates was measured using a ViewLux plate reader (PerkinElmer). […] The percentage inhibitions of the decreased cell viability by small molecules were then calculated that indicate compound cytotoxicity.
Regarding `Nc1ncnc2c1ncn2[C@@H]1O[C@@H](CO)[C@H](O)[C@H]1O`, the Potency result was “inactive”.
As to `CC1(C)OC2=C(C(=O)c3ccccc3C2=O)[C@H](NCc2ccccc2)[C@H]1O`, the Potency is 8.91 µM (active).
As to `O=C(Oc1ccccc1)c1cccc(C(=O)Oc2ccccc2)c1`, the Potency entry was “inactive”.
In the case of `O=C(O)c1cccc(-c2noc(-c3ccccc3F)n2)c1`, the Potency is 5.48 µM (active).
The same measure for `COc1ccnc2c1CCCCC2S(=O)c1nc2ccccc2[nH]1` (stereo not given): “inactive”.
For the molecule `O=C(O)c1cc([N+](=O)[O-])ccc1NCCCc1ccccc1`, the Potency result is “inactive”.
The result for `N#CC1(c2ccc(NC(=O)c3cccnc3NCc3ccncc3)cc2)CCCC1` reads “inactive”; that for `CNC1[C@H](O)C(O[C@@H]2C(O)C(O[C@H]3O[C@H]([C@@H](C)NC)CC[C@H]3N)[C@@H](N)C[C@H]2N)OC[C@]1(C)O` (stereo not given in full), “inactive”.
Turning to `CCCCCCCCCCCC(=O)[O][Sn]([CH2]CCC)([CH2]CCC)[O]C(=O)CCCCCCCCCCC`, the Potency entry is “inactive”.
The same measure for `CCC(C(=O)O)c1ccc(N2Cc3ccccc3C2=O)cc1` (stereo not given): “inactive”.
Consider `Nc1ccc(O)c(C(=O)O)c1`, for which the Potency result is “inactive”.
Take `O=C(O)Cc1ccc(-c2ccccc2)cc1`: the Potency entry is “inactive”.
The same measure for `COc1ccc(C=CC(=O)Nc2ccccc2C(=O)O)cc1OC`: “inactive”; for `Cc1cccc(C#Cc2ccccc2)n1`: 24.5 µM (active); for `CC(=NNC(=S)N1CCC1)c1ccccn1`: “inactive”.
For `O=C(O)c1ccccc1NCCc1ccccc1`, the Potency entry was “inactive”.
For the molecule `CC(C)c1ccc2oc3nc(N)c(C(=O)O)cc3c(=O)c2c1`, the Potency was 1.55 µM (active).
For `Cc1c(N)c(=O)n(-c2ccccc2)n1C`, the Potency result is “inactive”.
In the case of `CC(O)=C(C#N)C(=O)Nc1ccc(C(F)(F)F)cc1`, the Potency was 8.69 µM (active).
As to `O=C(Nc1ccc(C(=O)O)c(O)c1)c1ccccc1`, the Potency result is “inactive”.
The result for `CC(C(=O)O)c1ccc(C(=O)c2ccccc2)s1` (stereo not given) reads “inactive”; that for `O=S(=O)(O)c1ccc2nc(-c3ccccc3)[nH]c2c1`, “inactive”.
`Cc1[nH]c(C=C2C(=O)Nc3ccccc32)c(C)c1CCC(=O)O`: the Potency result is “inactive”.
Take `O=C(CS)Nc1ccccc1`: the Potency entry is “inactive”.
Take `CC(C(=O)O)c1ccc(C(=O)c2cccs2)cc1` (stereo not given): the Potency entry was “inactive”.
`CCCCCCCC/C=C/C(=O)O`: the Potency entry was “inactive”.
For `NC1CCC(Nc2nc(Nc3ccc(C(=O)N4CCCCC4)cc3)c3ncn(-c4cccc(F)c4)c3n2)CC1` (stereo not given), the Potency result was “inactive”.
The same measure for `CC(=O)Oc1ccccc1C(=O)Nc1ncc([N+](=O)[O-])s1`: “inactive”.
The same measure for `O=C(O)c1ccccc1Nc1cccc(C(F)(F)F)c1`: “inactive”; for `CNC(=O)c1ccccc1Sc1ccc2c(/C=C/c3ccccn3)n[nH]c2c1`: 10.9 µM (active).
Consider `C[C@@H]1CCN(C(=O)CC#N)C[C@H]1N(C)c1ncnc2[nH]ccc12`, for which the Potency result was “inactive”.
As for `C[C@@H](O[C@H]1OCCN(Cc2n[nH]c(=O)[nH]2)[C@@H]1c1ccc(F)cc1)c1cc(C(F)(F)F)cc(C(F)(F)F)c1`, the Potency result was “inactive”.
For the molecule `COc1ccc(-c2cc(=O)c3c(O)cc(O)cc3o2)cc1O`, the Potency entry is “inactive”.
Regarding `O=C(C=CC=Cc1ccc2c(c1)OCO2)N1CCCCC1`, the Potency result was “inactive”.
Consider `c1ccc(CCNc2nc(-c3ccccc3)cs2)cc1`, for which the Potency result was “inactive”.
Consider `CC(=O)Oc1cccc2c1C(=O)c1c(OC(C)=O)cc(C(=O)O)cc1C2=O`, for which the Potency entry was “inactive”.
Consider `CC[C@@]1(O)C[C@H](O[C@H]2C[C@H](N(C)C)[C@H](O[C@H]3C[C@H](O)[C@H](O[C@H]4CCC(=O)[C@H](C)O4)[C@H](C)O3)[C@H](C)O2)c2c(cc3c(c2O)C(=O)c2c(O)cccc2C3=O)[C@@H]1C(=O)OC`, for which the Potency result is “inactive”.
Regarding `Nc1ccc(N=Nc2ccccc2)c(N)n1`, the Potency result is “inactive”.
As to `Oc1ccc(/C=C/c2cc(O)cc(O)c2)cc1`, the Potency was 24.5 µM (active).
Regarding `Cc1nc(N)sc1-c1ccnc(Nc2ccc(N3CCOCC3)cc2)n1`, the Potency result is “inactive”.
